The list is not random: actives were taken first. Their share in the collection is about 3.2%.
Rtt109 HAT inh: inhibitors of Candida albicans Rtt109/Vps75 histone acetyltransferase. Q5AAJ8. purified Rtt109/Vps75, ThioGlo CoA-SH fluorescence, 4 h. inhibition, % at 34.9 µM. hit rate 0.16% among 330,000. AID 540336;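 active means inhibition of at least 50% in every replicate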
Target sequence (Q5AAJ8 whole entry, looked up): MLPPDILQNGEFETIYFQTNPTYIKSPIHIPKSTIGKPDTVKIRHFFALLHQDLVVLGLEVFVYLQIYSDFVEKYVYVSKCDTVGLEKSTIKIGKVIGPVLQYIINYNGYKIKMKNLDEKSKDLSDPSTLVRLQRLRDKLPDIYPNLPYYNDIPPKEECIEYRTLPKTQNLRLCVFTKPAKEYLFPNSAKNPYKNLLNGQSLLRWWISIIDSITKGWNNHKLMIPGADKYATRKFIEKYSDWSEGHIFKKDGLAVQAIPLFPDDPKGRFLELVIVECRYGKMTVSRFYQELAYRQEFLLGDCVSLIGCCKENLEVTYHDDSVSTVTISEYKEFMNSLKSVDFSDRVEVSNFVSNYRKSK
SMARCA2 activ: activators of SMARCA2 function. MG213 cells, MMTV-luciferase reporter, dexamethasone, overnight. activation, % at 9.1 µM. hit rate 1% among 370,000; in the data active means activation above about 7.8%;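 further: 0% = vehicle wells and 100% = reference activator wells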
Dyrk1A ADPGlo: Dyrk1A (rat) kinase inhibition. Q63470. ADP-Glo luminescence, NFATc1 peptide. inhibition, % at 12.5 µM. hit rate 0.43% among 310,000; in the data active means inhibition above about 50%;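 further: plate controls were vehicle with enzyme for no effect and no enzyme for full effect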
dFosB activator: mouse delta FosB homodimer activation | P13346 | purified delta FosB, TAMRA-CDK5 oligo fluorescence polarization; percent of positive-control signal above neutral wells | activation, % at 25 µM | hit rate 0.99% among 340,000 | AID 493131;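 active means mean activation above about 17%, with every replicate also reaching it, limit read from the data, passing the limit was not always enough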
CDK5 p35 inh: blocks human CDK5/p35 kinase activity; Recombinant CDK5/p35, ADP-Glo luminescence, 60 min; inhibition, % at 10 µM; hit rate 0.01% among 330,000;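 active means highest replicate inhibition of at least 50% and at least 75% of replicates reaching 50%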;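 further: plate controls were DMSO neutral control for no effect and GW8510 at 10 µM for full effect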
esBAF inh: blocks esBAF chromatin remodeling in mouse ES cells. Bmi1-luciferase knock-in reporter, 24 h; 100% = twice the neutral-well signal. reporter increase, % at 12.5 µM. hit rate 2% among 350,000. AID 602393; in the data active means activation above about 40%;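 further: 0% = median of the plate's neutral control wells and 100% = double that signal; a rise in the Bmi1 reporter signal indicates esBAF inhibition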
Starred values were filed as active, the others as inactive; x = not tested or not shown; ! = not active in a repeat.

SMILES | Rtt109 HAT inh | SMARCA2 activ | Dyrk1A ADPGlo | dFosB activator | CDK5 p35 inh | esBAF inh
COc1cc(C)c2sc3ccccc3c(=O)c2c1NCCN(C)C | x | 3 | x | x | x | 2
COc1ccc(NC(=O)Nc2ccc3c(c2)C(=O)N(C)C[C@H](OC)[C@@H](C)CN[C@@H](C)CO3)cc1 | x | x | x | x | x | 2
O=C(Nc1ccc(F)cc1)N[C@H]1CC[C@H](CCn2cc(C3(O)CCCC3)nn2)O[C@H]1CO | x | x | x | x | x | 3
COc1ccc2nc3ccccc3nc2c1 | -3 | 6 | 9 | -8 | -3 | 42*
N#C/C(=C/c1ccc(N2CCCCC2)o1)C(=O)Nc1ccc(Cl)cc1 | -8 | 5 | -1 | -7 | -1 | 60*
CC(C)CC#Cc1ccc2c(c1)O[C@@H](CN(C)C(=O)Cc1ccccc1)[C@H](C)CN([C@@H](C)CO)S2(=O)=O | x | x | x | x | x | -2
O=C1Cc2ccccc2Sc2c(OCCN3CCCCC3)cccc21 | 55* | -1 | x | 3 | 6 | x
O=C(NC12CC3CC(CC(C3)C1)C2)c1ccc(-c2ccccc2Cl)o1 | 6 | 1 | -9 | -8 | 0 | 45*
CC(C)NC(=O)Nc1ccc2c(c1)C(=O)N([C@@H](C)CO)C[C@@H](C)[C@@H](CN(C)Cc1ccc(Oc3ccccc3)cc1)O2 | x | x | x | x | x | -7
CC(=O)c1ccc(OCc2cc(C(=O)N(C)Cc3ccccn3)no2)cc1 | 10 | 2 | 6 | -9 | 2 | 104*
O=C(c1cc([N+](=O)[O-])cc([N+](=O)[O-])c1)N(c1ccccn1)c1ccccn1 | 4 | -2 | 8 | 8 | x | x
CC(C)C#Cc1cnc2c(c1)C(=O)N([C@@H](C)CO)C[C@H](C)[C@H](CN(C)Cc1cncnc1)O2 | x | x | x | x | x | 2
C/C=C/c1ccc([C@H]2[C@@H](CO)N(C(=O)CC)[C@@H]2CNC(=O)C2CC2)cc1 | x | x | x | x | x | -4
Nc1nc(Nc2cccc(Cl)c2)nc(NCCO)c1[N+](=O)[O-] | -5 | -3 | 15 | 4 | 58* | x
O=C1C(Cl)=C(N2CCCCCC2)C(=O)N1c1ccccc1Cl | -3 | 0 | 2 | -1 | 0 | -7
C[C@H]1CCCCO[C@@H](CN(C)C(=O)Nc2ccc(C(F)(F)F)cc2)[C@@H](C)CN([C@@H](C)CO)C(=O)c2cc(N(C)C)ccc2O1 | x | x | x | x | x | 4
O=C(Nc1nc2c(s1)CCc1ccccc1-2)c1ccco1 | 17 | 3 | 44 | -4 | 1 | 62*
Fc1cccc(Cl)c1CN1CCN(c2nc3ccccc3s2)CC1 | 0 | 5 | 0 | -3 | -1 | 70*
Clc1ccc(-c2nnc(-c3cccnc3)o2)cc1 | 2 | 3 | 3 | -13 | -1 | 47*
CO[C@@H]1CN(C)C(=O)c2cc(NC(=O)C3CC3)ccc2OC[C@@H](C)N(C(=O)CN2CCOCC2)C[C@H]1C | x | x | x | x | x | -6
Nc1ccc2ccccc2c1N=Nc1ccccc1 | -8 | 7 | 15 | 1 | -2 | 43*
Cc1ccnc(NC(=O)c2ccc(Cl)s2)c1 | 1 | x | 8 | 0 | 1 | 61*
COc1ccc(C2OC3=C(Nc4cc(C)c(C)cc4N3)C2=O)cc1 (stereo unspecified) | -1 | 2 | -3 | 12 | 1 | 56*
CC(=O)N(C)C[C@H]1Oc2cc(C#CCC(C)C)ccc2S(=O)(=O)N([C@@H](C)CO)C[C@@H]1C | x | x | x | x | x | -5
CSc1nc(N)nc2c1ncn2CC(=O)NCc1ccc2c(c1)OCO2 | -1 | -3 | 1 | 20* | 2 | 11
SMILES | Rtt109 HAT inh | SMARCA2 activ | Dyrk1A ADPGlo | dFosB activator | CDK5 p35 inh | esBAF inh
COc1ccccc1C#Cc1ccc2c(c1)[C@H]1[C@H](CCN1C(=O)c1ccc(F)cc1)[C@H](CO)N2 | x | x | x | x | x | 6
CCn1cc(C(=O)N2CCN(c3ccccn3)CC2)c2cc(OC)c(OC)cc2c1=O | -1 | 8.4* | 4 | -7 | -5 | -9
O=C(Nc1ccc(N2CCCC2)cc1)c1cccc(Cl)c1Cl | -2 | 2 | -2 | 1 | 3 | 85*
CCOC(=O)c1cnc2c(-c3cccc(Br)c3)cnn2c1C | 5 | -2 | 2 | -2 | -1 | x
CC(C)C#Cc1ccc2c(c1)O[C@@H](CN(C)C(=O)C1CCCCC1)[C@H](C)CN([C@H](C)CO)S2(=O)=O | x | x | x | x | x | 3
O=C(Nc1ccccn1)c1ccc(Br)s1 | -8 | 3 | 5 | -18 | 0 | 48*
CC(C)C[C@H]1CNC(=S)N1C[C@H]1CCCN1C[C@H](CC(C)C)N1C[C@H](Cc2ccc(O)cc2)N(CC2CCCCC2)C1=S | x | -5 | x | x | x | x
Cc1nnc(SCC(=O)Nc2ccccc2)c2ccccc12 | 0 | 2 | 0 | 2 | 1 | 69*
COC(=O)c1c(-c2ccc(OC)cc2)sc2cc3c(cc12)OCO3 | -11 | 6 | 33 | 5 | 1 | 49*
C1CCC(C(CC2CCCCN2)C2CCCCC2)CC1 (stereo unspecified) | 78*! | -6 | -1 | -1 | 0 | -9
c1ccc(-c2ccc(OCCOCCn3cncn3)cc2)cc1 | 3 | 3 | 5 | -2 | 1 | 62*
COc1ccc(C(=O)c2c[nH]c3ccccc23)cc1 | -7 | 3 | 4 | 5 | 1 | 61*
C[C@H]1CCCCO[C@@H](CN(C)C(=O)c2ccncc2)[C@@H](C)CN([C@@H](C)CO)C(=O)c2cc(NS(=O)(=O)c3ccccc3)ccc2O1 | x | x | x | x | x | -8
O=C(N[C@H]1CC[C@H](CCNS(=O)(=O)c2ccccc2)O[C@@H]1CO)c1cnccn1 | x | x | x | x | x | 1
c1ccc(NCCc2ccccn2)cc1 | 3 | -2 | -3 | -1 | -1 | 46*
C1=C(c2cc3ccccc3cn2)CCCC1 | -5 | 6 | 0 | -7 | -3 | 79*
O=C(Cc1ccccc1)Nc1ccc(N2CCCCC2)cc1 | 17 | 5 | -95 | -1 | 3 | 20
Cn1cc(-c2ccccc2C(=O)O)c(=O)c2ccccc21 | 2 | -4 | -4 | 0 | 2 | -1
O=C(CSc1nnc(C2CC2)n1C1CC1)c1ccc(Br)s1 | -3 | 2 | -1 | -10 | 0 | 56*
CNC(=O)C[C@@H]1CC[C@@H]2[C@@H](COc3ccc(NC(=O)c4ccc(OC)cc4)cc3C(=O)N2C)O1 | x | x | x | x | x | 1
CCOc1ccc(N2C(=O)c3ccccc3C2=O)cc1 | -9 | -1 | -5 | 2 | -1 | 43*
O=C(CSc1nnnn1-c1ccccc1)Nc1ncc(Cc2cc(Cl)ccc2Cl)s1 | 0 | 1 | -3 | 11 | -1 | 1
CCN(Cc1ccccc1)c1ccc(/C=C(\C#N)c2ccccn2)cc1 | 5 | 0 | 3 | -2 | x | 77*
Cc1cccc(N=[N+]([O-])c2cccc(C)n2)n1 | -1 | 8 | -2 | -3 | 0 | 57*
Cc1ccc(C)c(OCc2cc(C(=O)N3CC[C@H](O)C3)no2)c1 | 18 | 8 | 7 | -13 | 0 | 47*
COc1ccccc1-c1ccc(Nc2cccc(C(C)=O)c2)nn1 | -7 | 5 | 0 | 1 | 1 | 51*
CCCC#Cc1ccc2c(c1)O[C@@H](CN(C)Cc1ccncc1)[C@@H](C)CN([C@H](C)CO)S2(=O)=O | x | x | x | x | x | -6
CC(C)(C)C(=O)Nc1sc(-c2ccccc2)cc1C(=O)O | 3 | 2 | 9 | -2 | 1 | x

Compound activity (PubChem)
